Columns and labels:
Format in all cases: functional
[1] = biological target: Solute carrier family 2, facilitated glucose transporter member 1 (Homo sapiens) (UniProt P11166); assay: ST_JUDE_LEISH: Cytotoxicity at 2uM final concentration against transgenic Leishmania Mexicana promastigotes LmGLUT1 that are glucose transport deficient and complemented with the human glucose transporter GLUT1. Activity is measured by DNA content using SYBR green in vitro
[2] = biological target: Hexose transporter 1 (Plasmodium falciparum) (UniProt O97467); assay: ST_JUDE_LEISH: Cytotoxicity at 2uM final concentration against transgenic Leishmania Mexicana promastigotes LmPfHT that are glucose transport deficient and complemented with the Plasmodium falciparum hexose transporter. Activity is measured by DNA content using SYBR green in vitro
[3] = biological target: Glucose transporter (Leishmania mexicana) (UniProt O61059); assay: ST_JUDE_LEISH: Cytotoxicity at 2uM final concentration against transgenic Leishmania Mexicana promastigotes LmGT2 that are glucose transport deficient and complemented with the L. Mexicana glucose transporter 2. Activity is measured by DNA content using SYBR green in vitro

Solute carrier family 2, facilitated glucose transporter member 1 (Homo sapiens), sequence (P11166 whole entry): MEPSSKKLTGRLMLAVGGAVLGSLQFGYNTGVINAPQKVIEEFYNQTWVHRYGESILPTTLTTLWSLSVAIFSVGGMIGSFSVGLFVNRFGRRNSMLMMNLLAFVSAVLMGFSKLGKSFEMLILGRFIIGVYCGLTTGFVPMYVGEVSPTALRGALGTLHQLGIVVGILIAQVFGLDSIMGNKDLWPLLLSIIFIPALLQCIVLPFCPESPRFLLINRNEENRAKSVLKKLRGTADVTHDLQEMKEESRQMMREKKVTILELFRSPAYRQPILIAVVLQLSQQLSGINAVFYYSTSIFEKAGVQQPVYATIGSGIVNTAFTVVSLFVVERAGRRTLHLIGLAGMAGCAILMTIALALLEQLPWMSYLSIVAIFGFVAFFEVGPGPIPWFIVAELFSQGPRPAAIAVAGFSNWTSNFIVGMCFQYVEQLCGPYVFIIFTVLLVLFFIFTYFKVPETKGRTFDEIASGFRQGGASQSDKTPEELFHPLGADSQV

SMILES	inhibition [1]	inhibition [2]	inhibition [3]
CC(=O)c1ccccc1C(=O)N1CCOc2ccc(C(O)C(c3ccccc3)c3ccccc3)cc2C1 (stereo unspecified)	0.04%	-1.21%	-1.21%
Nc1cccc(CNCc2ccc(-c3cccc(-c4nc5cc(C(F)(F)F)ccc5[nH]4)c3)cc2)c1	0.23%	1.1%	1.02%
Nc1ccnc2ccc(NC(=O)CCCCCc3ccccc3)cc12	1.43%	0.96%	1.99%
COc1ccc2nccc(N3CCN(CCNCc4ccc5c(n4)NC(=O)CO5)CC3)c2c1	8.8%	8.24%	8.99%
COc1ccc(C(=O)N2CCN(c3ccc([N+](=O)[O-])c(NC4CC4)c3)CC2)cc1Br	14.4%	14.1%	12.6%
CC(=O)Nc1ncc(C(=O)Nc2cccc(-c3cccc(-c4nc5cc(F)ccc5[nH]4)c3)c2)s1	1.74%	2.62%	1.65%
CC(C)(C)c1ccc(CN2CCC(NC(=O)c3ccc(-c4ccccc4Cl)s3)CC2)cc1	10.1%	7.04%	3.18%
Cc1ccc(Cn2ncc(NC3CCNCC3)c(Cl)c2=O)cc1NC(=O)Nc1ccc(-c2ccccc2)cc1	5.14%	9.28%	5.29%
O=C(/C=C/c1ccc(Cl)c(Cl)c1)NCCCCCN1CCC(CCNC(=O)/C=C/c2ccc(Cl)c(Cl)c2)CC1	1.63%	-0.93%	0.87%
O=S(=O)(NC1CCN(c2ccnc3ccccc23)C1)c1ccc(OC(F)(F)F)cc1 (stereo unspecified)	2.25%	-0.51%	2.41%
O=C(/C=C/c1ccc(Cl)c(Cl)c1)NCCCCCN1CCC(NC(=O)Nc2ccc(Cl)cc2F)CC1	2.9%	1.84%	2.48%
NC(=O)c1cccc(Nc2nccc(Nc3ccc4[nH]c(-c5ccccc5)cc4c3)n2)c1	-0.28%	0.57%	1.6%
COc1ccc(CCN2CCC(NCc3cccc(N(C)C)c3)CC2)cc1	-2.94%	2.54%	-1.51%
Nc1ccc(-c2ccc3ccnc(N)c3c2)cc1	0.24%	-0.79%	1.39%
CCc1ccc(C2CCN(CCCCNC(=O)c3ccc(NC(=O)c4ccc(Cl)cc4)cc3)CC2)c(OC(C)=O)c1	3.29%	3.47%	3.54%
COC(=O)c1ccc2nc(-c3ccc(/C=C/C(=O)NC4CCN(Cc5ccccc5)CC4)cc3)[nH]c2c1	0.71%	5.26%	5.84%

SMILES	inhibition [1]	inhibition [2]	inhibition [3]
CCCCc1ccc(C(=O)NC2CCN(C[C@H](O)c3ccnc4ccc(OC)cc34)CC2)cc1	66.8%	65.3%	76.8%
CC(C)CNCc1ccc(-c2ccc(CN(C(=O)NCCc3ccccc3)C3CCN(Cc4ccccc4)CC3)cc2)cc1	71.6%	53.7%	47.2%
Cc1cc(N2CCCC2)nc(Nc2ccc(NC(=O)C(C)Oc3ccccc3)cc2)n1 (stereo unspecified)	10.6%	15.9%	7.47%
N#Cc1ccc(-c2ccc(C(=O)Nc3ccc4c(c3)CCN(C3CCC3)CC4)nc2)cn1	7.75%	7.17%	5.21%
CCOc1cc(Cc2cnc(N)nc2N)cc(OCC)c1OCCCCC(=O)OC	4.55%	0.23%	0.19%
CC(C)CCn1c(Sc2ccc([N+](=O)[O-])cc2C(F)(F)F)nnc1-c1ccccc1Cl	1.8%	1.95%	2.26%
OC(CNc1ccnc(Nc2cccc(Cl)c2)n1)c1ccccc1C(F)(F)F (stereo unspecified)	4.32%	4.32%	-0.94%
O=C(/C=C/c1ccc(Cl)c(Cl)c1)N1CCC(CCN2CCC(c3c[nH]c4ccccc34)CC2)CC1	-0.41%	0.94%	0.41%
O=c1cc(NCCCNCc2cccc(C(F)(F)F)c2Cl)[nH]c2ccccc12	3.39%	3.63%	2.75%
CC(=O)NC(c1cccs1)c1cc(Cl)c2cccnc2c1O (stereo unspecified)	7.76%	6.65%	7.85%
Cn1cccc1C(=O)C(=O)Nc1cccc(-c2ccc(-c3nc4cc(C(F)(F)F)ccc4[nH]3)cc2)c1	4%	2.42%	-0.4%
N#Cc1c(N)n(CCc2ccc(F)cc2)c2nc3ccccc3nc12	1.05%	1.58%	-0.08%
CCCCn1c(Sc2ccc(C#N)c([N+](=O)[O-])c2)nnc1-c1cc(OC)cc(OC)c1	0.5%	3.21%	0.45%
N#Cc1cccc(Nc2ncc3c(-c4cccc(NC(=O)Cc5cccc(Cl)c5)c4)c[nH]c3n2)c1	3.15%	2.53%	0.18%
O=C(/C=C/c1ccc(Cl)c(Cl)c1)NCCCCCN1CCC(c2c[nH]c3cc(O)ccc23)CC1	9.77%	8.43%	7.41%
NC(=O)C1CCN(Cc2cccc(-c3cccc(-c4nc5cc(C(F)(F)F)ccc5[nH]4)c3)c2)CC1	13.1%	11.4%	10.3%

Reference: ChEMBL document CHEMBL3433997, “St. Jude Leishmania screening dataset” (2016)
